Reference: PubChem BioAssay (NCATS)
Results filed as inconclusive are left out. The source made the active and inactive calls. Calls follow the shape of the dose curve; as a rule, active = well fitted curve in the direction sought with a large enough effect; inconclusive = small, poorly fitted or top-dose-only effect, or another doubt; inactive = no such curve, though single readings can be large; an effect the other way counts as inactive or inconclusive.

Assay: qHTS Screen of the MIPE 4.0 Collection Against Ewings Sarcoma (TC32) (AID 1259256); also: nearly all actives have a fitted effect of over 45% in size;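 as to viability (percent of control): 100% = DMSO-treated cells and 0% = medium-only wells without cells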
Settings: TC32 Ewing sarcoma viability, CellTiter-Glo, 48 h; series mostly up to 45.8 µM; viability (percent of control): at the top concentration
Summary of the method: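 After a 4 h attachment period in RPMI/5% FBS, cells were pin-dosed with test compounds; DMSO served as negative and 9.2 uM bortezomib (final) as positive control. Luminescent CellTiter-Glo signal at 48 h defined viability.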
Potency is read from the fitted curve at half-maximal effect.

Compound	viability (percent of control)	Potency
C[Se]CCC(N)C(=O)O (centres undefined)	115% [at 92.2 µM] (inactive)	
COc1cc2c(cc1OC)C1CC(=O)C(CC(C)C)CN1CC2 (centres undefined)	126% (inactive)	
COC(=O)N[C@H](C(=O)N[C@@H](Cc1ccccc1)[C@@H](O)CN(Cc1ccc(-c2ccccn2)cc1)NC(=O)[C@@H](NC(=O)OC)C(C)(C)C)C(C)(C)C	99.6% (inactive)	
CN(C)[C@@H](CCOc1cccc2ccccc12)c1ccccc1		26.4 µM (active)
CN1C(C(=O)Nc2ccccn2)=C(O)c2sccc2S1(=O)=O	115% (inactive)	
CCCCCCCCCCCCCCCCCCCCCCO	123% (inactive)	
NNc1nncc2ccccc12	126% (inactive)	
CN(C)c1ccc2nc3ccc(=[N+](C)C)cc-3sc2c1		9.35 µM (active)
COC(=O)C1=C(C)NC(C)=C(C(=O)OCCCN2CCC(c3ccccc3)(c3ccccc3)CC2)C1c1cccc([N+](=O)[O-])c1 (centres undefined)		29.6 µM (active)
O=Nc1c(-c2c(O)[nH]c3cc(Br)ccc23)[nH]c2ccccc12		4.18 µM (active)
OC(CN1CCN(c2cccc(Cl)c2)CC1)C(c1ccccc1)c1ccccc1 (centres undefined)		16.6 µM (active)
O=C(c1ccccc1)c1ccc2n1CCC2C(=O)O (centres undefined)		3.72 µM (active)
COc1cc(OC)c(C(=O)CCCN2CCCC2)c(OC)c1	111% (inactive)	
O=c1c(O)c(-c2ccc(O)cc2O)oc2cc(O)cc(O)c12	122% (inactive)	
NC(=O)Cc1cccc(C(=O)c2ccccc2)c1N		4.69 µM (active)
CCCS(=O)c1ccc2nc(NC(=O)OC)[nH]c2c1 (centres undefined)		23.5 µM (active)
Cc1nc(-c2ccc(OCC(C)C)c(C#N)c2)sc1C(=O)O	127% (inactive)	
COC1=C(OC)C(=O)C(CCCCCCCCCCO)=C(C)C1=O		26.4 µM (active)
Clc1ccc2c(N3CCN(CCCN4CCN(c5ccnc6cc(Cl)ccc56)CC4)CC3)ccnc2c1	117% [at 23.2 µM] (inactive)	

Compound	viability (percent of control)	Potency
Cc1cccc(CN2CCN(C(c3ccccc3)c3ccc(Cl)cc3)CC2)c1 (centres undefined)		13.2 µM (active)
O=C(NOCC1CC1)c1ccc(F)c(F)c1Nc1ccc(I)cc1Cl		16.6 µM (active)
Cc1cc(O)c2c(c1)C(=O)c1cc(O)cc(O)c1C2=O	114% (inactive)	
Cc1c(OCC(F)(F)F)ccnc1CS(=O)c1nc2ccccc2[nH]1 (centres undefined)	98.8% (inactive)	
CC(=O)O[C@H]1C(=O)[C@@]2(C)C([C@H](OC(=O)c3ccccc3)[C@]3(O)C[C@H](OC(=O)[C@H](O)[C@@H](NC(=O)c4ccccc4)c4ccccc4)C(C)=C1C3(C)C)[C@]1(OC(C)=O)CO[C@@H]1C[C@@H]2O (some centres undefined)	111% (inactive)	
Nc1nc(N)c(N=O)c(OCC2CCCCC2)n1		9.35 µM (active)
CCc1nc(N)nc(N)c1-c1ccc(Cl)cc1		2.64 µM (active)
CC(C)c1nc(CN(C)C(=O)N[C@H](C(=O)N[C@@H](Cc2ccccc2)C[C@H](O)[C@H](Cc2ccccc2)NC(=O)OCc2cncs2)C(C)C)cs1		14.8 µM (active)
C[C@@H](c1ncncc1F)[C@](O)(Cn1cncn1)c1ccc(F)cc1F	133% (inactive)	
CC1=C(C)C(=O)C(C(CCCCCC(=O)O)c2ccccc2)=C(C)C1=O (centres undefined)	138% (inactive)	
NCCCCNCCCN	106% (inactive)	
O=c1c(O)c(-c2cc(O)c(O)c(O)c2)oc2cc(O)cc(O)c12	109% (inactive)	
N=C(N)c1ccc2cc(OC(=O)c3ccc(N=C(N)N)cc3)ccc2c1	121% (inactive)	
COc1ccccc1N1CCN(CCN(C(=O)C2CCCCC2)c2ccccn2)CC1	109% (inactive)	
CN(C)CCCC1(c2ccc(F)cc2)OCc2cc(C#N)ccc21 (centres undefined)		16.6 µM (active)
CC(C)Oc1ccc2c(=O)c(-c3ccccc3)coc2c1	125% (inactive)	
COc1cc2nc(N3CCN(C(=O)C4CCCO4)CC3)nc(N)c2cc1OC (centres undefined)	90.5% (inactive)	
O=C(O)c1cccnc1Nc1cccc(C(F)(F)F)c1	129% (inactive)	

Assay: qHTS assay to identify small molecule inhibitors of chordoma cells - UCH-1 (AID 1259355); also: nearly all actives have a fitted effect of over 55% in size; as to activity, negative = inhibition: % is scaled to controls: 0 for no effect and ±100 for the full control effect
Settings: UCH-1 chordoma viability, CellTiter-Glo, 48 h, combination, with auranofin plus four topoisomerase inhibitors; series mostly up to 46.1 µM; activity, negative = inhibition: at the top concentration
Summary of the method: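 800 cells/well, overnight attach; compounds pinned at 15 concs, then auranofin/camptothecin/doxorubicin/rubitecan/topotecan combo added; 48hr 37 C, 5% CO2; CellTiter-Glo, 30min RT, luminescence.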

Compound	activity, negative = inhibition	Potency
C[Se]CCC(N)C(=O)O (centres undefined)	-18.6% (inactive)	
CN1C(C(=O)Nc2ccccn2)=C(O)c2sccc2S1(=O)=O	6.35% [at 20.6 µM] (inactive)	
CCCCCCCCCCCCCCCCCCCCCCO	7.06% (inactive)	
NNc1nncc2ccccc12	-20.2% [at 20.6 µM] (inactive)	
CN(C)c1ccc2nc3ccc(=[N+](C)C)cc-3sc2c1		7.94 µM (active)
COC(=O)C1=C(C)NC(C)=C(C(=O)OCCCN2CCC(c3ccccc3)(c3ccccc3)CC2)C1c1cccc([N+](=O)[O-])c1 (centres undefined)		31.6 µM (active)
O=C(c1ccccc1)c1ccc2n1CCC2C(=O)O (centres undefined)	1.52% [at 20.6 µM] (inactive)	
COc1cc(OC)c(C(=O)CCCN2CCCC2)c(OC)c1	9.5% [at 20.6 µM] (inactive)	
COC1=C(OC)C(=O)C(CCCCCCCCCCO)=C(C)C1=O	-7.23% (inactive)	
Cc1cccc(CN2CCN(C(c3ccccc3)c3ccc(Cl)cc3)CC2)c1 (centres undefined)	-15.2% [at 20.6 µM] (inactive)	
Cc1c(OCC(F)(F)F)ccnc1CS(=O)c1nc2ccccc2[nH]1 (centres undefined)	0.302% (inactive)	
CCc1nc(N)nc(N)c1-c1ccc(Cl)cc1	-9.92% (inactive)	
CC1=C(C)C(=O)C(C(CCCCCC(=O)O)c2ccccc2)=C(C)C1=O (centres undefined)	-6.56% (inactive)	
N=C(N)c1ccc2cc(OC(=O)c3ccc(N=C(N)N)cc3)ccc2c1	-22.8% (inactive)	
CC(C)Oc1ccc2c(=O)c(-c3ccccc3)coc2c1	-9.06% (inactive)	
COc1cc2nc(N3CCN(C(=O)C4CCCO4)CC3)nc(N)c2cc1OC (centres undefined)	-3.3% [at 1.88 µM] (inactive)	
O=C(O)c1cccnc1Nc1cccc(C(F)(F)F)c1	-6.08% (inactive)	
